Screening results from PubChem BioAssay.
Cy5 interf NS3h: Cy5 fluorescence quenchers or enhancers, artefact control for HCV NS3 helicase inhibitor project, biochemical, ChemBridge library, Cy5 readout; Cy5-dT15 DNA with NS3h, fluorescence interference; actives lie on both sides; signal over control mean, under 1 quenches; fluorescence interference ratio at 100 µM; hit rate 6% among 16,000; AID 720488, 2013;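 active means compound fluorescence over control fluorescence at most 0.8, a quencher, or at least a set upper limit, an enhancer; inactive means ratio between 0.8 and the set upper limit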
HCV NS3h FP: HCV NS3 helicase inhibitors, primary screen, biochemical, fluorescence polarization, ChemBridge library | NS3h Cy5-dT15 DNA binding | hit rate 1.6% among 16,000 | Hepatitis C virus NS3 helicase | inhibition, % at 100 µM;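 active means inhibition above the average over every tested compound plus 3 SD, cut at about 40% in these data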
Large screens that a line does not name were inactive. In the library only some 6.8% were active in any assay of this set; here they are far more common.

COc1ccc(C=C2C(=O)c3ccccc3C2=O)c(O)c1	none
C=CCN1C(=O)/C(=C/c2ccccc2OCc2ccccc2Cl)SC1=S	Cy5 interf NS3h 0.65
O=C(O)CCN1C(=O)/C(=C/c2cccc(OCc3ccccc3)c2)SC1=S	none
N#CC1=C(N)Oc2cc(N)ccc2C1c1cccs1 (centres undefined)	none
N/C(=N/OC(=O)c1ccccc1F)c1ccc([N+](=O)[O-])cc1	Cy5 interf NS3h 0.78
Cc1ccc(OC(=O)C23CC4CC(CC(C4)C2)C3)c(C)n1	none
C=CCN(CC=C)Cn1[nH]c(=O)ccc1=O	Cy5 interf NS3h 0.75
COCCNC(=O)c1cc2nc(-c3ccccc3)cc(-c3ccccc3)n2n1	none
COC(=O)c1ccccc1NC(=O)c1ccccc1NC(=O)c1ccc(OC)cc1	none
O=C(O)c1cnn2c1NC(c1ccc(F)cc1)CC2C(F)(F)F (centres undefined)	none
COc1ccc(CCNC(=O)C(=O)NCCCOC(C)C)cc1	none
Cc1ccc(CNC(=O)C(=O)N2CCCC2)cc1	Cy5 interf NS3h 1.3
CCOc1ccc(N2C(=O)NC(=O)/C(=C\c3ccc(OCc4cccc(C(=O)O)c4)cc3)C2=O)cc1	none
O=C(Cc1ccc(F)cc1)NCc1ccccc1	Cy5 interf NS3h 0.59
O=C(O)c1cccc(C(=O)O)c1N(c1ccccc1)c1ccccc1	none
COc1cc(NC(=O)COc2ccc3ccccc3c2)cc(OC)c1	none
CC12c3ccccc3C(C)(c3ccccc31)C1C(=O)N(c3ccc(C(=O)O)cc3)C(=O)C12 (centres undefined)	Cy5 interf NS3h 0.715
CCCCn1c(CN2C(=O)c3ccccc3C2=O)nc2ccccc2c1=O	none
Cc1[nH]n(-c2ccccc2)c(=S)c1C=Nc1ccccc1O	none
O=[N+]([O-])c1cccc2c1=C1C(Cl)=CC=C1C=2	Cy5 interf NS3h 0.54
Cc1c(Br)c(C(F)(F)F)nn1CC(=O)N(C)c1ccccc1	Cy5 interf NS3h 0.55
O=C(NCc1ccccc1)c1nn2c(c1Br)NC(c1cccs1)CC2C(F)(F)F (centres undefined)	none
O=C1c2ccc(-c3nc4ccccc4c(=O)o3)cc2C(=O)N1c1c[nH]c(=O)[nH]c1=O	HCV NS3h FP 41
Cc1ccc(N2NC(=O)/C(=C/c3ccc(Cl)cc3)C2=O)cc1	Cy5 interf NS3h 0.68
COc1cc(/C=C2/SC(=S)NC2=O)ccc1OCc1ccc(I)cc1	none
O=C(/C=C/c1ccccc1)Nc1ccc(I)cc1Cl	none
O=[N+]([O-])c1cc(N=Cc2ccc(Br)s2)ccc1Cl	none
O=C(Nc1cc(Cl)cc(Cl)c1)c1ccc2ccccc2c1	Cy5 interf NS3h 1.3
Cc1ccc(NC(=O)CN(c2cccc([N+](=O)[O-])c2)S(=O)(=O)c2ccccc2)cc1Cl	none
Cc1ccccc1NC(=O)c1ccc(OCC(C)C)cc1	Cy5 interf NS3h 0.76
COCCOC(=O)c1c(C)oc2ccc(OCc3cccc(Cl)c3)cc12	Cy5 interf NS3h 0.79
COc1ccc(OC)c(CN2CCN(Cc3ccc(F)cc3)CC2)c1	none
O=C(c1cc(F)c(F)cc1Cl)N1CCN(c2ccc([N+](=O)[O-])c3ncccc23)CC1	none
O=C1NC(=S)NC(=O)C1=Cc1ccccc1OCc1ccc([N+](=O)[O-])cc1	Cy5 interf NS3h 0.68
O=C(c1ccccc1)N1CCN(c2nc(-c3ccccc3)c3cc(Cl)ccc3n2)CC1	none
Cc1ccc(-c2n[nH]c(=S)c3ccccc23)cc1C	none
COc1cccc(/C=N\N2CCN(Cc3ccc(Cl)cc3)CC2)c1	none
Cc1c(C(=O)NCCCC(=O)O)c(-c2ccccc2)nn1-c1ccccc1	none
COc1ccccc1CC(=O)Nc1ccc(Br)cc1C(=O)O	none
Cc1nc2cc(-c3ccco3)[nH]n2c(=O)c1C	Cy5 interf NS3h 0.77
N/C(Cc1cccc2ccccc12)=N/OC(=O)c1cccs1	none
O=C1C2C3C=CC(CC3)C2C(=O)N1/N=C\c1ccc(I)o1 (centres undefined)	none
CCOC(=O)C1=C(C)N=c2s/c(=C\c3ccc([N+](=O)[O-])o3)c(=O)n2C1c1ccccc1Cl (centres undefined)	Cy5 interf NS3h 0.712
C=CCc1c(C)nc2cc(-c3ccc(C)cc3)[nH]n2c1=O	Cy5 interf NS3h 1.2, HCV NS3h FP 62
COc1cc(/C=C2\C(=O)NC(=O)N(c3ccc(C)cc3)C2=O)ccc1OCc1ccccc1	none
COc1ccc(C2Nc3ccc4ccccc4c3C3=C2C(=O)CC(C)(C)C3)cc1[N+](=O)[O-] (centres undefined)	none
O=C(N/N=C\c1cccc(Br)c1)C(Oc1ccccc1)Oc1ccccc1	Cy5 interf NS3h 0.78
C=CCN1C(=O)/C(=C\c2ccc(OCc3cccc4ccccc34)cc2)SC1=S	none
COc1ccc(NC(=O)/C(C#N)=C\c2ccc(-c3ccc([N+](=O)[O-])cc3)o2)cc1	none
O=c1c2ccccc2nc2ccc3nnnn3n12	Cy5 interf NS3h 0.733
CCN1C(=O)/C(=C\c2cc(Br)ccc2OCc2ccccc2)SC1=S	none
COc1ccc(/C=C2/N=C(c3ccc(Br)cc3)OC2=O)cc1	Cy5 interf NS3h 1.2
O=C(O)c1ccc(NC(=S)NC(=NS(=O)(=O)c2ccc(Cl)cc2)c2ccccc2)cc1	none
COc1ccc(OC)c(/C=N\NC(=O)/C(=C\c2ccc3c(c2)OCO3)NC(=O)c2ccccc2)c1	none
CC(=O)OC1CCC2(C)C(=CCC3C2CCC2(C)C(C(=O)O)CCC32)C1 (centres undefined)	none
O=C(CC1(O)C(=O)Nc2ccccc21)c1ccco1 (centres undefined)	Cy5 interf NS3h 0.779
CCOC(=O)C1=C(O)/C(=C/c2ccccc2)SC1=Nc1cccc2ccccc12	none
CC(/C=C1\SC(=S)N(C(Cc2ccccc2)C(=O)O)C1=O)=C\c1ccccc1 (centres undefined)	none
CCOc1cc(OCC)cc(C(=O)Nc2cccc(C(F)(F)F)c2)c1	Cy5 interf NS3h 0.5
O=C(c1cc(Cl)ccc1Cl)N(Cc1ccccc1)c1ccccn1	Cy5 interf NS3h 0.62
Cc1cc(Br)cc(C)c1NC(=O)COc1ccccc1	none
CCOc1ccc(NC(=S)NC(=O)/C=C/c2ccc(C)cc2)c([N+](=O)[O-])c1	none
Cc1ccc(/C=C2/SC(=O)N(c3ccccc3)C2=O)cc1	none
C/C(=N/N=C\c1ccccc1)C1C(=O)c2ccccc2C1=O	Cy5 interf NS3h 0.68
N/C(=N/OC(=O)c1cccc(Br)c1)c1cccnc1	none
Cc1ccc(C(=O)NC(NC(=S)Nc2cccc3ccccc23)C(Cl)(Cl)Cl)cc1 (centres undefined)	Cy5 interf NS3h 0.71
NC(=O)C(F)(Cl)c1c(F)c(F)c(F)c(-c2ccccc2)c1-c1ccccc1 (centres undefined)	none
CC(CCc1ccccc1)Nc1cc(N2CCN(S(=O)(=O)c3ccccc3)CC2)ccc1[N+](=O)[O-] (centres undefined)	none
COc1cc(C=C2C(=O)N(C)C(=O)N(C)C2=O)ccc1OCc1ccccc1Cl	none
CCOc1cc(C(=O)Nc2ccc(Cl)cc2Cl)cc(OCC)c1OCC	none
O=C(/C=C/c1ccc([N+](=O)[O-])cc1)Nc1ccccc1C(=O)Nc1cccc(C(=O)O)c1	none
COc1ccc(CN2C(=O)NC(=O)/C(=C\C=C\c3ccccc3)C2=O)cc1	Cy5 interf NS3h 1.9
O=C(CSc1cc(Cl)ccc1Cl)Nc1cccc(Br)c1	none
CCOC(=O)c1c(NC(=O)COc2ccccc2)sc(C(=O)Nc2cc(C(F)(F)F)ccc2Cl)c1C	none
CCOC(=O)c1sc(NC(=O)c2ccc(Cl)cc2Cl)nc1C	Cy5 interf NS3h 0.64
COc1ccc(OC)c(-c2nc(-c3ccccc3)c(-c3cccs3)[nH]2)c1	none
COc1cc(/C=c2\sc3nc4ccccc4n3c2=O)ccc1OS(=O)(=O)c1ccccc1[N+](=O)[O-]	Cy5 interf NS3h 1.2
